Inhibition data for 101 molecules are collected here from PubChem BioAssay AID1209 (Sanford-Burnham Center for Chemical Genomics, 2008).

Hit rate of the full screen: of about 190,000 compounds, about 810 (0.43%) were called active. The full list was thinned out, with actives kept by preference. A number with no mark means an inactive call. Cut-off read from the data, not from the text of the source: active = inhibition above about 50%; inactive = the rest.

In the assay the target is Mannose-6-phosphate isomerase (Homo sapiens) (UniProt P34949). The assay is described as follows: MPI enzyme activity inhibition – biochemical, fluorescence intensity, coupled assay, primary screen (AID 1209).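 Note: plate controls were DMSO vehicle for no effect and wells lacking substrate for full effect.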 Conditions: purified PMI enzyme, at 20 µM, active compounds read high.
Sequence of Mannose-6-phosphate isomerase (Homo sapiens) (P34949 whole entry, looked up): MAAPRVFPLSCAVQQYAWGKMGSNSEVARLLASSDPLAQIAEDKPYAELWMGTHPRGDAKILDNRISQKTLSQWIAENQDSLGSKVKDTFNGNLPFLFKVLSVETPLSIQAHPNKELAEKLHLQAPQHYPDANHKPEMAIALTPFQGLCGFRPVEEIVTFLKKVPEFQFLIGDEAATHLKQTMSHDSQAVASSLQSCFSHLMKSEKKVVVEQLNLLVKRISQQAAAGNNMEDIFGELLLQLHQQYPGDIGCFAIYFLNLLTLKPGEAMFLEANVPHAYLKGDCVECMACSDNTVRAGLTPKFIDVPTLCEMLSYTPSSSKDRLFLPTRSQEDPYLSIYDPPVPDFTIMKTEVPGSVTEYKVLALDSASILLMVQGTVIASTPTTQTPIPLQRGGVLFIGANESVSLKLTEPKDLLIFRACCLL
For `O=c1c2ccccc2sn1-c1ccccc1`, the inhibition is 87.2% (active).
With `COc1ccc(CC(=O)O)cc1O`, the inhibition was 2.3%.
As for `CCOc1cc(Cl)c(NC(=O)c2ccco2)cc1OCC`, the figure is 10.1%.
As for `COc1ccc(OCc2nnc3n2N=C(c2ccc(OC)cc2)CS3)cc1`, the figure is -9.9%; as for `N#CC1=C2SCN(Cc3ccccc3)CN2C(=O)CC1c1cccs1` (stereo unspecified), 40.2%; as for `Cc1c(Cc2ccccc2)c(=O)oc2c(CN(C)C)c(O)c(Cl)cc12`, 1.2%.
As for `COCCN=c1scc(-c2cccs2)n1/N=C/c1ccc(O)c(O)c1O`, the figure is 68.4% (active).
As to `COC(=O)c1ccccc1NC(=O)c1ccc(-c2ccccc2F)o1`, the inhibition is -1.4%.
On to `CC[n+]1c(/C=C/Nc2ccccc2)oc2ccccc21`, for which the inhibition was 1.7%.
As for `O=c1c2sc(-c3ccccc3)cc2nc2n1CCC2`, the figure is -4.9%; as for `Cc1cccnc1Nc1nc(-c2ccc(O)cc2O)cs1`, 10.6%.
For `O=[N+]([O-])c1cccc(-c2nc3ccc([N+](=O)[O-])cc3[nH]2)c1`, the inhibition was -13.7%.
Regarding `C=CCOc1c(Cl)cc(CNc2ccc(C)c(Cl)c2)cc1OC`, the inhibition was 13.1%.
`O=C(C1CCCC1)N1CCC(CO)(Cc2ccccc2Cl)CC1`: the inhibition was 0.9%.
Take `CCCCN(C(=O)Cn1nnc2ccccc21)C(C(=O)NCc1ccco1)c1ccncc1` (stereo unspecified): the inhibition was -0.5%.
Consider `O=C(Nc1cccc(C(=O)N2CCOCC2)c1)NC1CCCCC1`, for which the inhibition is 8.1%.
For the molecule `OC(CNCc1ccccc1)Cn1ccc2ccccc21` (stereo unspecified), the inhibition was -1.3%.
As for `COc1ccc(N2C(=O)CCC(C(=O)NCCN3CCOCC3)C2c2ccc(OC)c(OC)c2)cc1` (stereo unspecified), the inhibition was 17.2%.
For `CCOC(=O)Cc1csc(NC(=O)CC)n1`, the inhibition is -9.9%.
Turning to `COc1ccc(N2C(=O)/C(=C/c3cccs3)NC2=S)cc1`, the inhibition is 65.2% (active).
In the case of `Cc1cc(N=Cc2c(O)ccc3ccccc23)no1`, the inhibition was 43.9%.
As for `COc1ccc(NC(=O)COC(=O)C(CC(C)C)N2C(=O)C3CC=CCC3C2=O)cc1Cl` (stereo unspecified), the figure is 16.5%.
Turning to `O=C(CCc1nc2ccccc2[nH]c1=O)OCC(=O)c1ccc(Cl)cc1`, the inhibition is 2.3%.
For the molecule `COc1cc(/C=C(\C#N)c2nc3ccc(C)cc3[nH]2)cc([N+](=O)[O-])c1O`, the inhibition was 46.2%.
Take `c1ccc(N2CCN(c3c4c(nc5ncnn35)CCC4)CC2)cc1`: the inhibition is 68.8% (active).
As for `COc1cccc(N2CCN(Cc3ccsc3)CC2)c1`, the figure is -5.2%; as for `CCCCCCn1c(SCC(=O)OC)nc2c1c(=O)[nH]c(=O)n2C`, 54% (active).
Turning to `N#CC1=C2SCN(Cc3ccccc3)CN2C(=O)CC1c1ccccc1F` (stereo unspecified), the inhibition is 25.6%.
For the molecule `Fc1ccc(-c2nnc3sc(C4COc5ccccc5O4)nn23)cc1` (stereo unspecified), the inhibition was 0.9%.
`Fc1ccc(-c2nn3c(C4COc5ccccc5O4)nnc3s2)cc1` (stereo unspecified): the inhibition was 7.6%.
In the case of `O=C(C1=C(c2ccccc2)C(=O)c2ccccc2C1=O)c1ccccc1` it was 48.7%.
In the case of `CCCOc1ccc(C2/C(=C(/O)c3ccc(F)cc3)C(=O)C(=O)N2CCCN(C)C)cc1` (stereo unspecified) it was 16.2%; in that of `Clc1cccc(-c2nnc3sc(-c4ccc5c(c4)OCO5)nn23)c1`, 9.8%; in that of `Cc1ccc(-c2nnc3n2N=C(c2ccc(Br)cc2)CS3)cc1`, -12.4%.
In the case of `CCOC(=O)c1sc(N/N=C/c2ccccc2)nc1C` it was 60.3% (active); in that of `O=C1c2ccccc2C(=O)N1CCSc1ncn[nH]1`, -7.4%; in that of `O=C(COc1ccccc1Cl)NC(=S)Nc1ccc(CN2CCOCC2)cc1`, 17.4%.
As for `O=C(O)CN1C(=O)/C(=C/c2ccc(SCc3ccccc3)o2)SC1=S`, the inhibition is 85.2% (active).
`COCCN1C(=O)Cc2c1nc(N)c1c(N)nc(N3CCN(c4ccc(F)cc4)CC3)c(C#N)c21`: the inhibition is 40.2%.
As for `O=C(CN1CCCC1)Nc1ccc(F)cc1`, the figure is -11.5%; as for `CC1CCc2c(sc(NC(=O)Cn3nc(C(F)(F)F)c4c3CCCCC4)c2C#N)C1` (stereo unspecified), -0.9%; as for `Cc1ccc(NC(=S)N(CCCN2CCC(C)CC2)Cc2ccco2)cc1`, 81.3% (active).
As for `CC(NC(=O)c1ccc2c(c1)OCCO2)C(=O)O` (stereo unspecified), the figure is -5.6%; as for `CCOC(=O)c1c(NCc2ccccc2)n[nH]c1C`, 13.3%; as for `COc1ccc(-c2nc(N)ncc2-c2csc(C)n2)c(O)c1OC`, 6.8%.
In the case of `COCCn1c(=O)[nH]c2cc(C(=O)NCCc3ccc(S(N)(=O)=O)cc3)ccc2c1=O` it was -4.1%; in that of `CC(Nc1oc(-c2ccco2)nc1C#N)c1ccccc1` (stereo unspecified), 13.7%.
Consider `COc1cccc(-c2ccc(SCC(=O)NCCc3ccccc3)nn2)c1`, for which the inhibition was 1.9%.
As for `O=C(Nn1cnnc1)c1ccc(Br)s1`, the figure is -17.3%.
As for `CCOC(=O)Cn1nc(C)c([N+](=O)[O-])c1C`, the figure is -27.5%.
As for `COc1ccccc1CNC(=O)c1cc2c(s1)CS(=O)(=O)C2`, the figure is 2.6%; as for `Cc1ccc(CN(c2ccc(C(=O)NCc3cccnc3)cc2)S(C)(=O)=O)cc1`, -2.9%.
As to `Nc1c(C(=O)N2CCOCC2)sc(=S)n1-c1ccccc1`, the inhibition was 53.3% (active).
Consider `CCOC(=O)CN1CCc2c(C)nc3c(-c4ccc(OC)c(OC)c4)cnn3c21`, for which the inhibition is 20.1%.
Turning to `CC1CN(S(=O)(=O)c2cccs2)CC(C)O1` (stereo unspecified), the inhibition is -2.4%.
Turning to `CCOc1cc(/C=C2/C(=O)N(c3ccccc3)N=C2C)ccc1OC(=O)c1ccco1`, the inhibition was 37.5%.
Turning to `COCCN=C1Sc2nc3ccc(C)cc3cc2CN1Cc1ccco1`, the inhibition is -63.1%.
In the case of `Cc1cc(=O)n2cccc(O)c2n1` it was 71% (active); in that of `COC(=O)c1c(NC(=S)Nc2ccc(F)cc2[N+](=O)[O-])sc2c1CCCCC2`, 63% (active).
Regarding `COc1ccccc1-c1nn2c(C3COc4ccccc4O3)nnc2s1` (stereo unspecified), the inhibition is 57.6% (active).
As for `O=C(CSc1nc2ccccc2o1)NCC(=O)c1ccccc1`, the figure is 10.6%; as for `COc1ccc2c(c1)CC/C(=C\Nc1ccc3c(c1)OCO3)C2=O`, 89.9% (active).
On to `O=C1NC(=S)S/C1=C\c1ccc(SCc2ccccc2)o1`, for which the inhibition was 80.4% (active).
Turning to `Cc1ccccc1NC(=O)C1c2cccc[n+]2CC(=O)N1c1c(C)cccc1C` (stereo unspecified), the inhibition was 91.6% (active).
For the molecule `Nc1[nH]n2c(=O)cc(-c3ccccc3)nc2c1N=Nc1ccc2c(c1)OCO2`, the inhibition is 28%.
As for `CCOc1cc(C2NC(=O)NC(c3ccccc3)=C2C(C)=O)ccc1OC(C)=O` (stereo unspecified), the inhibition is 7%.
Regarding `CCOc1ccc(C(=S)N2CCOCC2)cc1OCC`, the inhibition is -6.6%.
As to `CCc1c(O)cc2n(c1=O)-c1ccc(Cl)cc1C2(C)C`, the inhibition was 2.7%.
On to `O=C(O)CNC(=O)CC1S/C(=N/N=C/c2ccccc2O)NC1=O` (stereo unspecified), for which the inhibition is -8.1%.
With `CC1C(=O)Nc2ccccc2N1C(=O)C1CC1` (stereo unspecified), the inhibition is -18%.
As to `Cc1ccc(-n2nc3cc(C)c(N)cc3n2)cc1`, the inhibition was 75.3% (active).
Consider `COc1ccc(CNC(=O)C/C(C)=N/NC(=O)Cc2ccc(OC)cc2)cc1`, for which the inhibition is -4%.
Take `CC1=NN(c2ccccc2)C(=O)/C1=C/C=C/c1ccccc1`: the inhibition was 3.1%.
Consider `CCOc1cc(S(=O)(=O)N2CCCC2)ccc1Cl`, for which the inhibition was -1.7%.
With `Cc1ccc(O)c(CNc2cccc3cccnc23)c1`, the inhibition is 34.8%.
In the case of `CCN(CC)S(=O)(=O)c1cccc(C(=O)N/N=C/c2ccc(O)c(O)c2O)c1`, the inhibition was 77.7% (active).
Take `Cc1ccc(-c2n[nH]c(=S)n2/N=C/c2ccncc2)cc1`: the inhibition is -12%.
Take `O=c1[nH][nH]c(-c2ccccc2)c1C=Nc1ccc(Cl)cc1`: the inhibition is -4.3%.
In the case of `CN(C)/N=C/c1c(O)ccc2ccccc12`, the inhibition is 31.9%.
On to `O=C1NCCCC2c3cc(O)c4ccccc4c3OC12N1CCCCC1` (stereo unspecified), for which the inhibition is 21%.
With `CC(NC(=O)c1ccccc1F)c1nnc(SCC(=O)N2CCN(c3ccccc3)CC2)n1C` (stereo unspecified), the inhibition was -2.3%.
`Cn1c(=O)c2c(ncn2CC(=O)Nc2cccc(S(=O)(=O)Nc3ccccc3F)c2)n(C)c1=O`: the inhibition was 25.8%.
For `CC(=O)c1cc2cc(O)ccc2o1`, the inhibition is 3.2%.
In the case of `c1ccc(Cc2nn3c(COc4ccccc4)nnc3s2)cc1`, the inhibition is 53.1% (active).
For the molecule `CC(C)NC(=O)C1CCN(Cc2cnn(-c3ccccc3)c2-n2cccc2)CC1`, the inhibition is -1.9%.
On to `CCC(=O)N1c2ccccc2NC2=C(C(=O)CC(C)(C)C2)C1c1cccnc1` (stereo unspecified), for which the inhibition was 7.2%.
Turning to `COc1ccc(S(=O)(=O)N2CCOCC2)cc1NC(=O)CN1CCCCCC1`, the inhibition was -4.3%.
As for `O=C(NCc1ccco1)c1cnn2c1NC(c1ccc(Br)cc1)CC2C(F)(F)F` (stereo unspecified), the figure is 27%; as for `COc1cccc(N(C(=O)Cn2nnc3ccccc32)C(C(=O)NCc2ccco2)c2cccnc2)c1` (stereo unspecified), 1.5%.
As to `CCOC(=O)CC1C(=O)NCCN1C(=O)c1ccc(F)cc1F` (stereo unspecified), the inhibition is -8.1%.
For `CCc1cc2c(C)cc(C)cc2nc1SCC(=O)Nc1cc(C)on1`, the inhibition was 2.3%.
Regarding `COc1ccc(CC(=O)NCc2ccc3c(c2)cc(C)n3C)cc1OC`, the inhibition is 6.1%.
As for `CN1CCc2c(C#N)c(N3CCCCC3)nc(NCc3ccccc3)c2C1`, the inhibition was 26.6%.
Turning to `CCCSc1cc(NCCOC(C)=O)c([N+](=O)[O-])c2nonc12`, the inhibition was 27.6%.
With `Cc1cccc(-n2nnnc2SCC(=O)c2cc(C)n(Cc3ccco3)c2C)c1`, the inhibition was -2.6%.
As for `C=CCn1c(C)cc(C(=O)Cn2nc(C(=O)O)c3ccccc3c2=O)c1C`, the inhibition was 0.5%.
Take `Cc1ccc(NC(=O)CSc2nnc(-c3ccncc3)n2C)cc1S(=O)(=O)N1CCOCC1`: the inhibition was -7.6%.
In the case of `O=C(CCNc1cccc(F)c1)c1cccc([N+](=O)[O-])c1` it was 37.8%; in that of `CCSc1c(-c2ccccc2)nc2c(C)cccc2c1C(=O)O`, 4.5%; in that of `N#Cc1cc(-c2ccccc2)c[nH]c1=O`, 6.1%.
In the case of `Cc1cc(Cl)ccc1N=Cc1c(O)n(C)c(=O)n(C)c1=O`, the inhibition is 9.5%.

As a reminder, the inhibition is the relative decrease from the control value, in per cent.
